Results published in PubChem BioAssay AID624040 (The Scripps Research Institute Molecular Screening Center, 2012).
The whole screen tested about 360,000 compounds, of which about 2,100 (0.58%) were called active. This excerpt belongs to a sample that is enriched for actives. Unmarked numbers belong to inactive results.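 How the source made its calls: active means inhibition above a per-plate cutoff, the mean of that plate's test compounds plus 3 SD (cut at about 27% in these data); inactive means the rest.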

These compounds were tested against Muscarinic acetylcholine receptor M5 (Homo sapiens) (UniProt P08912) (assay: human M5 muscarinic receptor antagonists, primary screen, CHO cells, Fluo-8 calcium fluorescence (AID 624040;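 further: 0% = acetylcholine EC80 with DMSO and 100% = DMSO without agonist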)). Conditions: CHO-hM5 cells, ACh EC80, at 3 µM, stronger effect = higher value.
Chain of Muscarinic acetylcholine receptor M5 (Homo sapiens) (P08912 whole entry, looked up): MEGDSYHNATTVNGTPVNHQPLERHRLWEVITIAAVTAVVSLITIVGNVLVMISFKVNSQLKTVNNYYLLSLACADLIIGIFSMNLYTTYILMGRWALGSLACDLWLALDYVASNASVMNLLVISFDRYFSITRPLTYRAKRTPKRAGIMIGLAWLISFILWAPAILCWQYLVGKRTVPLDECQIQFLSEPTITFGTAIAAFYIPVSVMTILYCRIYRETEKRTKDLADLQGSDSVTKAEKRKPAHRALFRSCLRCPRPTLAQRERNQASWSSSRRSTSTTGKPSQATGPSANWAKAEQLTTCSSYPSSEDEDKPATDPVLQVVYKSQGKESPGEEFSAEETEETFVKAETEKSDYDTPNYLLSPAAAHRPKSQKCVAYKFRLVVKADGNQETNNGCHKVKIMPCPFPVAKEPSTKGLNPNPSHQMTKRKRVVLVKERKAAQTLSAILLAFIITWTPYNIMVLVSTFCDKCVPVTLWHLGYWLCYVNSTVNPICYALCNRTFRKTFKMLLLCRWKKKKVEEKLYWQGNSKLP

Row | Compound | inhibition
1 | COc1cc(OC)c2ccc(=O)oc2c1C(CCN1CCN(c2ccccc2)CC1)c1ccc2c(c1)OCO2 (centres undefined) | 31.3% (active)
2 | FC(F)Oc1ccccc1NC(=S)Nc1cccc(Cl)c1Cl | -7.36%
3 | O=C(c1cncc(Br)c1)N1CCN(c2ccc([N+](=O)[O-])cc2)CC1 | 15.7%
4 | CC(C)NS(=O)(=O)c1ccc(OCC(=O)NC2CCCCCC2)cc1 | 1.3%
5 | CCCCC(=O)NNC(=S)NC(=O)C(c1ccccc1)c1ccccc1 | 28.1% (active)
6 | O=C(CCCN=C1NS(=O)(=O)c2ccccc21)OCC(=O)c1ccc(F)c(F)c1 | 7.17%
7 | O=C1C(Cl)=C(Oc2ccccc2)C(=O)c2ccccc21 | 30.4% (active)
8 | CC(=O)c1c(C)[nH]c(C(=O)COC(=O)c2cccc(S(=O)(=O)N(C)c3ccccc3)c2)c1C | 74.2% (active)
9 | O=C(CSc1nc(-c2ccccc2)cs1)Nc1cccc([N+](=O)[O-])c1 | 14.8%
10 | CC(=O)Nc1cccc(-c2ccnc3c2CC(C)(C(=O)NCc2ccccc2)O3)c1 (centres undefined) | -11.6%
11 | CCOC(=O)N1CCC(NC(=O)Cn2cc3c(n2)CCCCC3)CC1 | 0.05%
12 | CCC(C)(C)NC(=O)CN(C(=O)CCC(=O)Nc1cc(C)ccn1)c1ccc2c(c1)OCCO2 | -0.46%
13 | O=C(NCC(=O)N1CCC2(CC1)NCCc1[nH]cnc12)c1ccc(Br)cc1 | -15.5%
14 | CCSc1nsc(NC(=O)Nc2cccc(C(C)=O)c2)n1 | 22.5%
15 | CCCNC(=O)N1CCN(C(=O)NCCC)CC1 | 8.13%
16 | O=C(COc1ncnc2ccccc12)NC(=O)NCc1ccccc1 | 6.01%
17 | C=CC1=C(C(=O)O)N2C(=O)[C@@H](NC(=O)/C(=N/OCC(=O)O)c3csc(N)n3)[C@H]2SC1 | -2.27%
18 | CC(=O)c1c(N2CCOCC2)nc(=S)n(Cc2ccccc2)c1C | 10%
19 | Cc1cc(-c2ccc(C)c(S(=O)(=O)NCCCN(Cc3ccccc3)C(C)C)c2)on1 | -8.38%
20 | O=C(/C=C(O)/C=C/c1ccc(O)cc1)/C=C/c1ccc(O)cc1 | 54.8% (active)
21 | COc1ccc(CCNC2=C(Cl)C(=O)N(Cc3ccccc3)C2=O)cc1OC | 31.8% (active)
22 | Cc1cc(C(=O)N2CCN(c3ccccn3)CC2)c(C)o1 | -9.14%
23 | Cc1nc(CN(C)C(=O)CC2C(=O)NCCN2Cc2ccc(F)cc2)cs1 (centres undefined) | -22.7%
24 | Cc1cc(CN(C)C(=O)c2cc(COc3ccc(C)c(C)c3)on2)n[nH]1 | -7.18%

Row | Compound | inhibition
25 | CCOC12CC(C)(C)CC(C)(CC3=C1C(=O)CC(C)(C)C3)C2 (centres undefined) | -1.41%
26 | Cc1ccc(C)n1-c1ccncc1 | 2.29%
27 | CC(C)C[C@H](NC(=O)N1CCn2c1nc1ccccc12)C(=O)NC1CC1 | 0.78%
28 | N#Cc1c(NC(=O)c2ccc(N3CCOCC3)c([N+](=O)[O-])c2)sc2c1CCCC2 | 2.95%
29 | O=C1C2C3C=CC(C3)C2C(=O)N1c1ccc(-c2nc3ccccc3c(=O)o2)cc1 (centres undefined) | -6.13%
30 | CCS(=O)(=O)N1CCC(N2CCN(c3ccccc3)CC2)CC1 | 8.56%
31 | CN(C)CCNC(=O)c1ccc(Cl)c2cc3ccccc3nc12 | 0.61%
32 | Cc1ccc(C(C(=O)NCc2ccco2)N(CC2CCCO2)C(=O)Cn2nnc3ccccc32)cc1 (centres undefined) | -3.06%
33 | CCCCCC1CCC(c2nnc(SCC(C)=O)o2)CC1 (centres undefined) | -0.26%
34 | COc1ccc(C)cc1NC(=O)C(OC(=O)c1cccc(S(=O)(=O)N(C)c2ccccc2)c1)c1ccccc1 (centres undefined) | -1.67%
35 | CCC(C(=O)Nc1ccc(C(C)C)cc1)c1ccccc1 (centres undefined) | 19.2%
36 | Cc1c(C)c(C)c(S(=O)(=O)N2CCC3(CC2)OCCO3)c(C)c1C | 5.79%
37 | O=C(CSc1nnc(-c2c[nH]c3ccccc23)n1-c1ccc(F)cc1)NCc1ccco1 | -3.75%
38 | O=c1[nH]c2ccccc2n1C1CCN(CCOc2ccccc2)CC1 | 8.05%
39 | COc1ccc(NC(=O)c2sccc2SCC#N)cc1 | 2.72%
40 | Cc1ccc(-c2c[n+](CC(=O)Nc3ccccc3)c3n2CCC3)cc1 | 2.52%
41 | N=c1n(Cc2ccc(Cl)cc2)c2ccccc2n1CC(O)c1ccco1 (centres undefined) | 2.61%
42 | CN(C)C1=NC[C@H](Cc2ccccc2)N1CCc1ccc(F)cc1 | 2.48%
43 | CCO[C@H]1OC(C(=O)O)=C[C@@H](C2CCCCC2)[C@@H]1CCCO | 9.63%
44 | CC(=O)CC(CC(=O)NC1CCCCC1)c1ccccc1 (centres undefined) | 8.42%
45 | OC(COc1ccc2ccccc2c1)Cn1cncn1 (centres undefined) | -0.83%
46 | CN(C)CCOC(=O)C(c1ccccc1)C1(O)CCCC1 (centres undefined) | 98.1% (active)
47 | COc1ccccc1C(CNC(=O)c1cccc(NS(=O)(=O)c2ccc(Br)cc2)c1)N(C)C (centres undefined) | 93.8% (active)
48 | CC(=O)c1ccc(S(=O)(=O)N(C)CCCC(=O)N(C)Cc2ccccc2F)cc1 | -0.62%

Row | Compound | inhibition
49 | FC(F)(F)Oc1ccccc1C(c1nnnn1C1CCCCC1)N1CCN(C/C=C/c2ccccc2)CC1 (centres undefined) | -11.2%
50 | CCCN(Cc1cc2cccc(C)c2[nH]c1=O)S(C)(=O)=O | -2.81%
51 | CCOc1c(OC)cccc1C(=O)NCC1(c2ccccc2)CCCC1 | 15.3%
52 | N#Cc1c(-c2ccccc2)c(-c2ccccc2)n[nH]c1=O | 31.9% (active)
53 | Cc1ccc(NC(=O)c2cc([N+](=O)[O-])ccc2Cl)c(O)c1 | 1.06%
54 | COc1ccc(C(O)(C2CCCCC2)C(CN2CCCC2)c2ccccc2)cc1 (centres undefined) | -3.7%
55 | Cc1ccc(C(=O)N/C(=C/c2ccco2)C(=O)NCCc2c[nH]c3ccccc23)cc1C | 0.84%
56 | COC(=O)c1ccccc1NC(=O)CN(Cc1ccc(Cl)cc1)S(C)(=O)=O | 5.2%
57 | CCN1CCN(C(=O)/C=C\C(=O)O)CC1 | 2.54%
58 | CC(=O)Nc1ccc(S(=O)(=O)NCC(=O)OCc2cc(=O)oc3ccc4ccccc4c23)cc1 | 0.62%
59 | COc1ccccc1CNC(=O)c1ccc(Cl)c(S(=O)(=O)N2CCCC2)c1 | -2.46%
60 | NC(=O)C1CCN(C(=O)c2ccc(F)c(S(=O)(=O)N3CCOCC3)c2)CC1 | 13.8%
61 | CCCC(C(=O)OCCN(CC)CC)(c1ccccc1)c1ccccc1 | 48.8% (active)
62 | CC(=O)N1CC(C)c2scc(C)[n+]2-c2ccccc21 (centres undefined) | -1.76%
63 | CCc1noc(C)c1C(=O)Oc1ccc(N(C)S(=O)(=O)c2ccc(C)c(C)c2)cc1 | 11.9%
64 | CCCn1nc(C(=O)N2CCCc3ccccc32)c2ccccc2c1=O | 12.6%
65 | CC(=O)OCCC(C)C | 6.5%
66 | Cc1c(-c2ccccc2)nc(N)c(C#N)c1-c1cccs1 | 8.1%
67 | CC1=C(C(N)=O)C(c2sccc2C)n2nnnc2N1 (centres undefined) | -6.06%
68 | CCN1C(=O)CS/C1=N\c1nccs1 | -0.1%
69 | CSc1ncccc1C(=O)OCC(=O)N1CCOCC1 | -6.57%
70 | COC(=O)[C@@]12C[C@@H](CC(=O)N3CCCCC3)C(=O)N(Cc3ccc4c(c3)OCO4)C1=CCC(C)(C)C2 | -4.41%
71 | Cc1cc(C)c(OCC(=O)N(Cc2cccs2)C2CCS(=O)(=O)C2)c(C)c1 (centres undefined) | 5.07%
72 | CN(C)C(=O)c1ccc2c(c1)C1C3CCC(C3)C1C(c1ccccc1)N2 (centres undefined) | -2.46%

Row | Compound | inhibition
73 | COc1ccc(NC(=O)/C(Cl)=C(/Cl)S(=O)Cc2ccc(C)cc2)cn1 (centres undefined) | 34.9% (active)
74 | COC(=O)/C(C#N)=C/c1occc1C | 2.54%
75 | CC(C)(C)NC(=O)CN(C(=O)c1ccc(Cl)nc1)c1cccc2ccccc12 | 0.44%
76 | C=CCC1(CC=C)CCCN1C(=O)c1cc(COc2ccc(-n3cncn3)cc2)on1 | 41.9% (active)
77 | CC1CCC2(CC1)NC(=O)N(Cc1nnc(-c3cccs3)o1)C2=O (centres undefined) | 8.17%
78 | CCCC[C@@H]1CN=C(N)N1CCc1cc(C(F)(F)F)cc(C(F)(F)F)c1 | 32.4% (active)
79 | CCN(CC)CCCC(C)n1c2nc(=O)[nH]c(=O)c-2nc2cc(Cl)ccc21 (centres undefined) | 41.2% (active)
80 | O=C(Nc1ccc(Cl)cn1)c1ccccc1-c1ccccc1 | 10.9%
81 | CC(=O)NC(CC(=O)Nc1nccs1)c1ccccc1 (centres undefined) | -3.08%
82 | CCCCn1nnnc1C(c1cccc(OC)c1OC)N1CCN(C/C=C/c2ccccc2)CC1 (centres undefined) | 47% (active)
83 | CN(C)c1ccc(/C=C2\NC(=S)N(Cc3ccccc3)C2=O)cc1 | 52.7% (active)
84 | C/C(CC(O)(/C=N/O)c1ccccc1)=N\O (centres undefined) | -4.45%
85 | COc1ccc(CCNc2cc(C)nc3c(-c4ccc(Cl)cc4)c(C)nn23)cc1OC | 0.85%
86 | CC(=O)Nc1ccc(NC(=O)C(C)OC(=O)C2CC(=O)N(CCc3ccccc3)C2)cc1 (centres undefined) | 7.46%
87 | COc1ccc(C(c2nnnn2C2CCCC2)N2CCN(C/C=C/c3ccccc3)CC2)cc1 (centres undefined) | 42% (active)
88 | Cc1cccc(-n2c(Cc3cc(=O)[nH]c(=O)[nH]3)nnc2SC(C)C)c1 | -3.22%
89 | CCOC(=O)c1c(S(=O)(=O)Nc2ccc(CN3CCC(C)CC3)cc2)c(C)n(C)c1C | 0.52%
90 | CSc1ncc(C(=O)Nc2ccc(C)cc2C)c(C)n1 | 0.26%
91 | Cc1ccc2cc(CCNC(=O)c3ccc4c(c3)OCO4)c(=O)[nH]c2c1 | -4.27%
92 | COc1ccccc1NC(=S)N1CCC(NC(=O)C23CC4CC(CC(C4)C2)C3)CC1 | 6.64%
93 | CCOc1ccc(N2C(=O)CC(N(CCc3ccc(OC)c(OC)c3)C(=S)Nc3ccccc3)C2=O)cc1 (centres undefined) | 30.8% (active)
94 | CC(C)(C)C(=O)c1c(N)[nH]c(C(=O)c2ccccc2)c1-c1ccc(F)cc1 | -1.9%
